For seven sequences, PBM binding z-score results are on record in the supplement of paper PMC6555819.

Holding throughout (assay): PBM binding z-score (relative to random genomic background probes); higher = stronger binding; sequences stand for … in GC…GCGATTGACAGCGTAGAATGAAGG
The test system of assay [1] is FXR:RXRa (NR concentration 270 nM, RXRa partner concentration 90 nM). A digest of the protocol: (§1)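 Custom Agilent 4×180K protein-binding microarrays carried double-stranded probes. Their 34-nt variable regions held direct-repeat seeds, single-nucleotide variants, half-site ablations and random human genomic background sequences. Arrays were incubated 1 h with ligand-free nuclear receptor dimers in PBS pH 7.4, 2% milk, 0.02% Triton X-100, 1 mM DTT, 0.2 mg/mL BSA and 0.4 mg/ml salmon testes DNA. Antibodies against each partner (one per run) detected binding, and scanned fluorescence was regression-normalized. Binding z-scores use random background probes as reference.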

Assay [2] has as its system LXRa:RXRa (NR concentration 270 nM, RXRa partner concentration 90 nM). The method, boiled down: as §1
Assay [3] concerns LXRa homodimer (NR concentration 270 nM). A digest of the protocol: as §1
For assay [4], the system named is LXRb:RXRa (NR concentration 270 nM, RXRa partner concentration 90 nM). The method, boiled down:
as §1

The subject of assay [5] is LXRb homodimer (NR concentration 270 nM). The method, boiled down: as §1
Assay [6] concerns PPARa:RXRa (NR concentration 270 nM, RXRa partner concentration 90 nM). The method, boiled down: as §1
The subject of assay [7] is PPARg:RXRa (NR concentration 180 nM, RXRa partner concentration 90 nM). A digest of the protocol: as §1
The test system of assay [8] is PPARg:RXRa 270nM:90nM, anti-RXR (NR concentration 270 nM, RXRa partner concentration 90 nM). The method, boiled down:
as §1

In assay [9] the test system is PPARg:RXRa 30nM:10nM, anti-RXR (NR concentration 30 nM, RXRa partner concentration 10 nM). A digest of the protocol: as §1
Assay [10] concerns PPARg:RXRa 90nM:30nM, anti-RXR (NR concentration 90 nM, RXRa partner concentration 30 nM). A digest of the protocol:
as §1

The subject of assay [11] is PPARg:RXRa DBDmut IVT, anti-RXR (DBD mutation: RXRa K156A/R161A, NR concentration 270 nM, RXRa partner concentration 90 nM). A digest of the protocol: as §1
The test system of assay [12] is PPARg:RXRa IVT, anti-PPARg (NR concentration 270 nM, RXRa partner concentration 90 nM). A digest of the protocol: as §1
Assay [13] concerns PPARg DBDmut:RXRa IVT, anti-PPARg (DBD mutation: PPARg1 K132A/R137A, NR concentration 270 nM, RXRa partner concentration 90 nM). The method, boiled down:
as §1

Assay [14] relates to PPARg DBDmut IVT, anti-PPARg (DBD mutation: PPARg1 K132A/R137A, NR concentration 270 nM). A digest of the protocol:
as §1

The subject of assay [15] is PPARg homodimer (NR concentration 180 nM). A digest of the protocol:
as §1

Assay [16] concerns PXR:RXRa (NR concentration 270 nM, RXRa partner concentration 90 nM). A digest of the protocol: as §1
Assay [17] has as its system PXR homodimer (NR concentration 270 nM). A digest of the protocol: as §1
Assay [18] has as its system RARa:RXR (NR concentration 270 nM, RXRa partner concentration 90 nM). The method, boiled down:
as §1

Assay [19] has as its system RARa homodimer (NR concentration 270 nM). The method, boiled down: as §1
Assay [20] relates to RARb:RXRa (NR concentration 270 nM, RXRa partner concentration 90 nM). The method, boiled down: as §1

Take CCTCGGAGGAAAGAAGGTCAGAGCTGTCCGCTTT: the PBM binding z-score in assay [1] was 0.768; in [2] it was 1.38; in assay [3], -0.152; in [4], 0.92; in [5] it was -0.651; in assay [6] it was 2.01. In addition, the PBM binding z-score in [7] was -0.343; in assay [8], 0.98; in assay [9], -0.857; in assay [10] it was 0.12; in assay [11], 0.673; in [12] it was 0.86. The PBM binding z-score in [13] is -2.12; in assay [14] it was -1.68; in assay [15] it was 1.32; in assay [16], 1.16; in [17] it was -0.583; in [18], 1.95. Moreover, the results for the PBM binding z-score in assay [19] and in [20] were 0.0336 and 2.27, respectively.
Consider CGTCCAAGGTGAGAGAGGTCAGTGAATGCCGAGT, for which the PBM binding z-score in [1] is 2.18; in [2], 2.18; in [3], 0.878; in [4], 2.05; in assay [5] it was -0.732; in assay [6], 3.11. In addition, the PBM binding z-score in assay [7] came out at 1; in [8], 1.7; in assay [9], 0.115; in assay [10], 1.07; in [11], 2.16; in assay [12] it was 2.49. In addition, the PBM binding z-score in [13] was -1.39; in assay [14], -1.25; in assay [15], 2.8; in assay [16] it was 3.75; in assay [17], 2.87; in assay [18], 3.54. For the same sequence, the PBM binding z-score came out at 0.726 in assay [19] and 3.46 in assay [20].
In the case of CCGACTGGGGCAGAATGGTTACCATACCATCCGG, the PBM binding z-score in assay [1] was -0.449; in assay [2], -0.782; in assay [3], -0.449; in [4], -0.838; in assay [5], -1.2; in assay [6], -0.355. Moreover, the PBM binding z-score in assay [7] was 0.778; in assay [8], -0.289; in [9], -0.329; in assay [10] it was -0.35; in assay [11] it was 1.42; in assay [12], 0.943. Moreover, the PBM binding z-score in assay [13] was -0.354; in assay [14], -1.29; in assay [15], 0.0556; in [16], -1.05; in assay [17], -0.973; in assay [18] it was -0.83. Further, the values for the PBM binding z-score in assay [19] and in assay [20] were -0.164 and 0.0446, respectively.
On to TCATATAGGTAATACAGGTGAAAGCCGGCATCTA, for which the PBM binding z-score in assay [1] is 0.854; in assay [2], 1.36; in assay [3], 0.571; in [4] it was 1.21; in assay [5], -0.105; in assay [6], 1.96. Moreover, the PBM binding z-score is 1.68 in [7]; 2.68 in [8]; 3.73 in assay [9]; 3.35 in assay [10]; 3.7 in assay [11]; 3.6 in [12]. Moreover, the PBM binding z-score in assay [13] came out at 1.75; in assay [14] it was 1.32; in assay [15] it was 1.14; in assay [16] it was 0.985; in [17], 0.433; in assay [18] it was 1.36. The PBM binding z-score in [19] was determined as 0.756; in assay [20], 0.757.
Take CAGCCTAGGTCAGGGCCAGTATTGGAGGAACGTT: the PBM binding z-score in [1] was 1.65; in [2] it was 0.996; in [3], -0.403; in [4], 0.567; in assay [5] it was -1.11; in assay [6], 2.03. Moreover, the PBM binding z-score in assay [7] is 0.396; in assay [8] it was 0.87; in assay [9], -0.497; in assay [10], 0.402; in assay [11], 1.37; in assay [12], 1.29. For the same sequence, the PBM binding z-score in [13] was -1.49; in assay [14] it was -1.57; in assay [15] it was 0.568; in [16], 0.0346; in [17] it was -0.593; in assay [18] it was 1.02. The PBM binding z-score was -0.698 in assay [19] and 3.35 in [20].
On to AGAATGAGGTTATTAAGATCAGGGACTTGCGGTC, for which the PBM binding z-score in assay [1] came to 1.59; in assay [2], 1.49; in [3] it was 0.193; in [4] it was 1.13; in [5], 0.02; in assay [6], 2.5. The PBM binding z-score in [7] was determined as 1.59; in [8] it was 1.87; in assay [9], 0.187; in assay [10], 1.08; in assay [11] it was 3.54; in assay [12], 2.69. In addition, the PBM binding z-score was determined as 0.364 in assay [13]; 0.0807 in assay [14]; 0.911 in assay [15]; 1.15 in assay [16]; 0.684 in [17]; 1.36 in [18]. Also, the PBM binding z-score in assay [19] was determined as 0.425; in assay [20], 1.37.
With CGAACTCGGTCAGAACAGGACAGTGAAGGATGAT, the PBM binding z-score was 0.127 in [1]; 0.0151 in [2]; 0.0405 in assay [3]; -0.32 in [4]; -0.669 in assay [5]; 0.415 in assay [6]. Moreover, the PBM binding z-score in [7] was 0.904; in assay [8], 0.142; in assay [9], 0.197; in [10], 0.033; in assay [11], 1.72; in assay [12], 1.11. Also, the PBM binding z-score in assay [13] is -0.0702; in [14] it was 0.48; in [15], 0.274; in assay [16], -0.108; in assay [17], -0.225; in [18], 0.713. Further, the PBM binding z-score is -0.378 in assay [19] and 1.55 in [20].
